Activity calls are given as the source filed them.

Our source for the composite z-score and composite Z-score values is PubChem BioAssay.

In experiment [1] the target is Albumin (Bos taurus) (UniProt P02769). Kind of experiment: bovine serum albumin binders on microarray, profiling panel, artefact control for SMM control protein annotation, biochemical, small-molecule microarray, Alexa647 label, 635/667 nm fluorescence (AID 1118).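 Further: score merges 667 nm emission intensity and signal-to-noise per printed compound spot.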 The following applies: BSA-A647 binding, fluorescence 635 nm, higher = more signal.
Experiment [2] in a line: small-molecule microarray binders of probe aXIP, primary screen, biochemical, NeuroSMM set, 635/667 nm fluorescence (AID 1119).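 Further: probe is the protein aXip251-270 applied at 1 µg/mL to compound-printed slides; binding of probe to printed compounds measured as 667 nm fluorescence plus signal to noise.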 The settings on record: higher = more signal, called active from +8 up or from −8 down.
Experiment [3] in a line: small-molecule binders of probe aNOTCH3, primary screen, biochemical, small-molecule microarray, 635/667 nm fluorescence (AID 1120).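 Further: probe is a biotin-tagged antibody raised against NOTCH3 rather than NOTCH3 protein; score merges spot fluorescence near 667 nm with spot signal to noise.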 The following applies: higher = more signal.
Experiment [4] can be described thus: small-molecule binders of probe aNOTCH2, primary screen, biochemical, small-molecule microarray, 635/667 nm fluorescence (AID 1121).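 Further: score merges feature fluorescence read at 667 nm with its signal to noise.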 The following applies: higher = more signal.
Experiment [5] has as its target Carbonic anhydrase 2 (Homo sapiens) (UniProt P00918). Kind of experiment: CAII small-molecule binders, profiling panel, biochemical, small-molecule microarray, Alexa647-labelled CAII (AID 1122). The following applies: CAII-A647 binding fluorescence, higher = more signal.
The nature of experiment [6]: COS7 lysate on small-molecule microarray, probe aHis, 635 nm (AID 1123).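 Further: z-score combines 667nm fluorescence intensity with signal-to-noise per printed compound spot.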 The following applies: COS7 cell lysate, fluorescence, higher = more signal.
Experiment [7] in a line: compound binding in COS7 lysate, probe aLAP1, primary screen, cell lysate, small-molecule microarray (AID 1124).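 Further: lysate comes from COS7 cells expressing LAP1 and is applied at 0.3 µg/mL; score merges spot fluorescence near 667 nm with signal-to-noise over triplicate slides.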 The following applies: probe aLAP1, fluorescence, higher = more signal.
The test system of experiment [8] is Sam68 (KHDRBS1). Kind of experiment: Sam68 small-molecule binders, primary screen, biochemical, small-molecule microarray, 635 nm fluorescence (AID 1125).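 Further: score merges 667 nm channel intensity with signal to noise over triplicate slides.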 The following applies: small-molecule microarray binding, higher = more signal.
For experiment [9], the system named is Chordin-like protein 2 (CHRDL2). Kind of experiment: CHRDL2 small-molecule binders, primary screen, biochemical, small-molecule microarray, 635 nm fluorescence (AID 1126).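 Further: printed compound slides probed with Chrdl2 protein at 4 µg/mL for 1 h at 4 C; score merges 667 nm emission intensity with signal to noise over three replicate slides.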 The settings on record: small-molecule microarray binding, fluorescence 635 nm; higher = more signal.
Experiment [10] addresses Concanavalin-A (Canavalia ensiformis) (UniProt P02866). The experiment in a line: ConA small-molecule binders, primary screen, artefact control for SMM control protein annotation, biochemical, small-molecule microarray, Alexa647 label, 635 nm (AID 1127).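 Further: z combines 667 nm emission intensity with signal-to-noise across three replicate slides.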 The settings on record: ConA-A647 binding fluorescence, higher = more signal.

Chain of Albumin (Bos taurus) (P02769 whole entry, looked up): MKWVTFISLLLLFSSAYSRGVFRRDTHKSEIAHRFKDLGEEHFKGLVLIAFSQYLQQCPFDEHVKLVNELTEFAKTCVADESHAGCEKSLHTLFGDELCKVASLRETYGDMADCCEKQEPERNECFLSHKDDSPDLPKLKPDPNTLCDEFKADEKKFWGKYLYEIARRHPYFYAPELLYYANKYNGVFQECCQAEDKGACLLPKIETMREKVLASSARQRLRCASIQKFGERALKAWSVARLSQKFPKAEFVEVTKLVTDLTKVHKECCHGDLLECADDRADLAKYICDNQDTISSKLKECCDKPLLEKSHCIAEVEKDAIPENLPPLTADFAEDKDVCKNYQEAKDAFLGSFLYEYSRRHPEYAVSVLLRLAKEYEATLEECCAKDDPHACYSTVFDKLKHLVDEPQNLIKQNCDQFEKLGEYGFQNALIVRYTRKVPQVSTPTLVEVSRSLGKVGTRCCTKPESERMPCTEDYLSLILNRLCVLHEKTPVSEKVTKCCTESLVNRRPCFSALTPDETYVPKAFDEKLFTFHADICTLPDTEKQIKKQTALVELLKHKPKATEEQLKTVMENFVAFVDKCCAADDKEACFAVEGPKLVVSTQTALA
Chain of Concanavalin-A (Canavalia ensiformis) (P02866 whole entry, looked up): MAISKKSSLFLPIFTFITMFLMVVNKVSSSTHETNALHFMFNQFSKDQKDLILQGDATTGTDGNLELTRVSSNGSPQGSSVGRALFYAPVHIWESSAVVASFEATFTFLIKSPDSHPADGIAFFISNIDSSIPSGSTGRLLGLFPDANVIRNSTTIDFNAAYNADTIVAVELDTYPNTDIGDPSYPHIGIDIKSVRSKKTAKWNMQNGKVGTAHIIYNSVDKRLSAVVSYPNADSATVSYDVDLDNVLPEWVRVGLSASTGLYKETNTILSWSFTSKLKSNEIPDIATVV

For the compound `C[n+]1ccc(-c2ccc(CO)cc2)cc1`, the composite z-score in [1] was -0.619; in experiment [3], -0.0377; in experiment [4] it was -0.157; in [5], 0.68; in [6] it was -0.702; in experiment [7], 0.372. Also, the composite z-score in [8] was 0.364; in experiment [9] it was 1.54; in experiment [10] it was 1.11. Further, the composite Z-score in [2] was 2.7 (inactive).

For `COC(=O)CC=C[C@@H](C)[C@@H](C=NOC[C@H]1O[C@H](c2ccccc2)C=C[C@@H]1Oc1ccc(OC)cc1)OC`, the composite z-score is 0.479 in [1]; -0.23 in [3]; -0.131 in [4]; -0.223 in [5]; -0.3 in [6]; -0.0842 in experiment [7]. Besides, the composite z-score in experiment [8] is -0.379; in experiment [9] it was 0.303; in [10] it was -0.766. The composite Z-score in experiment [2] is -0.0708 (inactive).

As for `COC(=O)C1=C(C)N(Cc2ccccc2)[C@]23O[C@](C(=O)OC)(C(=O)N2[C@@H]1c1ccccc1)C(C(=O)OC)=C3C(=O)OC`, the composite z-score was 0.387 in experiment [1]; 0.201 in experiment [3]; -0.0439 in experiment [4]; 0.489 in experiment [5]; 0.421 in experiment [6]; -0.624 in experiment [7]. The composite z-score turned out to be 0.988 in experiment [8], 0.503 in experiment [9] and 1.18 in experiment [10]. In [2], the composite Z-score was -0.177 (inactive).

Take `COC(=O)[C@@H]1CC[C@H](C)[C@@H](c2ccc(C)cc2)N1C(=O)c1ccc(C=NOCC[C@@H]2C=C[C@H](OC(C)=O)[C@@H](COC(C)=O)O2)cc1`: the composite z-score in [1] is -0.129; in experiment [3], 0.088; in experiment [4] it was -0.1; in experiment [5], -0.0127; in experiment [6], 0.148; in [7], -0.552. The composite z-score in [8] came to 0.926; in [9] it was 0.772; in experiment [10] it was 0.658. Also, in experiment [2], the composite Z-score was -0.2 (inactive).

Consider `Cc1ccc(S(=O)(=O)n2c3ccccc3c3nnc(C(=O)c4ccccc4)nc32)cc1`, for which the composite z-score in [1] is -0.563; in experiment [3], 0.12; in experiment [4], 0.012; in [5] it was -0.141; in experiment [6], -0.111; in experiment [7], 0.246. Besides, the composite z-score was -0.472 in experiment [8], 0.261 in experiment [9] and 0.0083 in [10]. In addition, the composite Z-score in [2] was 0.0578 (inactive).

For `O=C1C[C@@H](O)[C@@H](O)[C@@H]2[C@@H]3C(=O)N(Cc4ccc5c(c4)OCO5)C(=O)[C@@H]3CC[C@H]12`, the composite z-score was 0.272 in experiment [1]; -0.16 in experiment [3]; -0.186 in experiment [4]; -0.126 in [5]; -0.254 in experiment [6]; -0.225 in [7]. For the same compound, the composite z-score in [8] came out at 0.416; in experiment [9], 0.356; in experiment [10] it was 0.717. Further, in experiment [2], the composite Z-score was 0.0723 (inactive).

On to `CCOC(=O)[C@H](CC(C)C)NC(=O)CCC1CC(OC(=O)NCCc2ccc(F)cc2)CC2(CCCC(COC(=O)NCC3CCCCC3)O2)O1` (stereo not given in full), for which the composite z-score in experiment [1] was 0.424; in experiment [3] it was 0.119; in experiment [4], -0.203; in [5] it was 0.255; in [6], 2.11; in experiment [7] it was 0.0165. Besides, the composite z-score in [8] came to 0.986; in experiment [9], 0.618; in experiment [10], 1.07. Further, in [2], the composite Z-score is 0.2 (inactive).

Take `Cc1cc2c(c(=O)o1)[C@@H](O)[C@H]1O[C@H]1C2=O`: the composite z-score in experiment [1] is -0.293; in experiment [3] it was -0.0744; in experiment [4], -0.132; in experiment [5], -0.131; in experiment [6], -0.243; in [7] it was -0.108. Besides, the composite z-score in experiment [8] is 0.568; in [9], 0.705; in [10], 0.358. Moreover, in experiment [2], the composite Z-score was -0.0055 (inactive).

`CCOC(=O)NN=C1C[C@@H](O)[C@@H](O)[C@@H]2[C@@H]3C(=O)N(Cc4ccc5c(c4)OCO5)C(=O)[C@@H]3CC[C@H]12`: the composite z-score in experiment [1] is 0.717; in experiment [3], -0.0629; in experiment [4] it was -0.14; in [5] it was 0.347; in experiment [6], 0.926; in [7] it was -0.387. For the same compound, the composite z-score was 0.364 in experiment [8], -0.121 in experiment [9] and -1.27 in experiment [10]. Moreover, in experiment [2], the composite Z-score was -0.0189 (inactive).

Regarding `CCOC(=O)[C@H](CC(C)C)NC(=O)CCC1CC(OC(=O)NCc2cccc3ccccc23)CC2(CCCC(COC(=O)NCCc3ccc(Cl)cc3)O2)O1` (stereo not given in full), the composite z-score in experiment [1] is 0.332; in experiment [3] it was 0.0203; in experiment [4] it was -0.164; in experiment [5], 0.151; in experiment [6], 0.416; in experiment [7] it was -0.175. Further, the composite z-score in experiment [8] was found to be 0.456; in experiment [9] it was 0.439; in experiment [10], 0.0711. Besides, the composite Z-score in [2] was -0.536 (inactive).

As to `CC(C)=CCCC(C)=CCON=C1C[C@@H](O)[C@@H](O)[C@@H]2[C@@H]3C(=O)N(C[C@@H]4CCCO4)C(=O)[C@@H]3CC[C@H]12`, the composite z-score in experiment [1] is 0.816; in experiment [3], 0.121; in experiment [4] it was -0.0651; in experiment [5] it was 0.22; in experiment [6] it was 0.401; in experiment [7] it was -0.592. The values for the composite z-score in [8], in experiment [9] and in experiment [10] were 1.3, 1.3 and 1.13, respectively. The composite Z-score in [2] is 0.365 (inactive).

Take `CCOC(=O)[C@H](Cc1ccccc1)NC(=O)CCC1CC(OC(=O)NCc2ccc3c(c2)OCO3)CC2(CCCC(COC(=O)NCCc3ccccc3OC)O2)O1` (stereo not given in full): the composite z-score is 0.485 in [1]; 0.0225 in [3]; -0.184 in experiment [4]; 0.253 in [5]; 1.05 in experiment [6]; -0.0407 in experiment [7]. Moreover, the composite z-score in experiment [8] was 1.29; in [9] it was 1.06; in experiment [10], 1.1. Besides, the composite Z-score in experiment [2] was -0.344 (inactive).

`C[C@H]1CC[C@H]2C(=O)OC(CO)CN2[C@@H]1c1ccc(Br)cc1` (stereo not given in full): the composite z-score in experiment [1] is 0.0691; in experiment [3], -0.0647; in experiment [4] it was -0.192; in experiment [5], -0.244; in [6], -0.416; in experiment [7], -0.311. Further, the composite z-score in experiment [8] is 0.253; in [9] it was 0.453; in experiment [10], -0.17. For the same compound, in [2], the composite Z-score is 0.456 (inactive).

Consider `CCOC(=O)[C@H](Cc1ccccc1)NC(=O)CCC1CC(OC(=O)NCCc2ccc(F)cc2)CC2(CCCC(COC(=O)NCC3CCCCC3)O2)O1` (stereo not given in full), for which the composite z-score was 0.505 in [1]; 0.18 in experiment [3]; -0.0294 in experiment [4]; 0.192 in [5]; 0.822 in experiment [6]; 0.236 in experiment [7]. Also, the composite z-score amounted to 1.3 in [8], 0.74 in [9] and 1.07 in experiment [10]. In experiment [2], the composite Z-score is -0.539 (inactive).
